Screens (PubChem BioAssay)
IL-1B inflam inh: qHTS for Inhibitors of Inflammasome Signaling: IL-1-beta AlphaLISA Primary Screen; THP-1 LPS/ATP IL-1B secretion, AlphaLISA, 16 h; active compounds read low; activity change, % at 57.5 µM; 4.7% of 360,000 active; AID 743279, 2014; in the data active = activity change below about -50%; inconclusive = mostly about -30% to -49%
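Secreted IL-1B measured by AlphaLISA bead assay after 16 h compound exposure of THP-1 cells; compounds (final up to 57.5 uM) added 1 h before LPS (250 ng/mL) and ATP (1.25 mM) stimulation; lower signal means less secretion.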
HT1080 IDH1KD tx: qHTS for induction of synthetic lethality in tumor cells producing 2HG: qHTS for the HT-1080-IDH1KD cell line. HT-1080 IDH1 knockdown viability, ATP luminescence, 48 h. Potency, µM (highest dose often 46.1 µM), without a hit: top-dose activity, negative = toxicity, most hits filed as cytotoxic. 2% of 360,000 active;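 note: potency is the fitted concentration of half-maximal effect; 0% = DMSO wells and -100% = cell-free medium wells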
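CellTiter-Glo luminescence after 48 h compound exposure at 37 degrees C of IDH1-knockdown HT-1080 cells in 5% FBS RPMI. %Activity scaled between DMSO wells and cell-free media wells, with curves fitted and assigned curve classes.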
DT40 TDP1 CPT: qHTS for Inhibitors of human tyrosyl-DNA phosphodiesterase 1 (TDP1): qHTS in cells in presence of CPT. chicken DT40 Tdp1-/-;hTDP1 cells + 20 nM CPT, ATP luminescence, 48 h. Potency, µM (titrated, usually from 46.2 µM), inactives show top-dose activity change, negative = growth inhibition, most hits filed as inhibitors. 12% of 420,000 active. AID 686979, 2013; note: potency is the fitted concentration of half-maximal effect; nearly all actives have a fitted effect of over 55% in size
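Chicken DT40 Tdp1-/- cells complemented with human TDP1, 400 cells/well, exposed to compounds plus 20 nM camptothecin for at least 48 h at 37 C; viability read as ATP content by CellTiter-Glo luminescence.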
HT1080-NT tox: qHTS for induction of synthetic lethality in tumor cells producing 2HG: qHTS for the HT-1080-NT fibrosarcoma cell line. Potency, µM (top dose mostly 46.1 µM), without a hit: top-dose activity, negative = less viability, most hits filed as cytotoxic. 1.6% of 360,000 active. AID 686970, 2013. HT-1080-NT fibrosarcoma viability, CellTiter-Glo ATP luminescence, 48 h;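 note: NT is the 2HG producing partner of a matched IDH1 knockdown line; potency is the fitted concentration of half-maximal effect; 0% = DMSO-treated cells and -100% = media-only wells without cells; nearly all actives have a fitted effect of over 55% in size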
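HT-1080-NT fibrosarcoma cells (2HG-overproducing), 750 cells/well in RPMI with 5% FBS, dosed after 2 h and incubated 48 h at 37C. CellTiter-Glo luminescence normalized to DMSO and no-cell wells; concentration-response curves fitted and classed.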
DT40 TDP1 no CPT: qHTS for Inhibitors of human tyrosyl-DNA phosphodiesterase 1 (TDP1): qHTS in cells in absence of CPT; DT40 Tdp1-/- hTDP1 cells, no CPT, ATP luminescence, 48 h; Potency, µM (highest dose often 46.2 µM), for the others: top-dose activity change, negative = growth inhibition, actives largely listed as inhibitors; 15% of 420,000 active; AID 686978, 2013; note: potency is the fitted concentration of half-maximal effect; nearly all actives have a fitted effect of over 55% in size
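Growth of hTDP1-complemented DT40 Tdp1-knockout cells is measured by ATP luminescence after at least 48 hr compound exposure at 37 °C, with DMSO substituting for the 20 nM CPT used in the parallel screen.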
* = called active by the depositor; [ ] = another dose, or the depositor's remark. A selection: hits, their analogues and other compounds. The true share with any hit is near 19%. Unless noted, calls come from the whole dose curve; as a rule, active = well fitted curve in the direction sought with a large enough effect; inconclusive = small, poorly fitted or top-dose-only effect, or another doubt; inactive = no such curve, though single readings can be large; an effect the other way counts as inactive or inconclusive. Unless noted, % is set by controls: 0 for no effect and ±100 for the full control effect.

How did CCOC(=O)N1CCN(C(=O)Nc2sc3nc4n(c(=O)c3c2C)CCC(C)CC4)CC1 (stereo unspecified) do in these assays?
IL-1B inflam inh: -5.5; HT1080 IDH1KD tx: -17.1%; DT40 TDP1 CPT: inconclusive; HT1080-NT tox: -0.1%; DT40 TDP1 no CPT: inconclusive

What do the screens show for `O=c1cc(C(F)(F)F)[nH]c2c(OC(F)(F)F)cccc12`?
IL-1B inflam inh: -59.0*; HT1080 IDH1KD tx: inconclusive; DT40 TDP1 CPT: -18.6%; HT1080-NT tox: inconclusive; DT40 TDP1 no CPT: inconclusive

Results for Cc1csc(=O)n1CCC(=O)OCC(=O)N(CC(C)C)c1c(N)n(Cc2ccccc2)c(=O)[nH]c1=O ?
IL-1B inflam inh: -13.6; HT1080 IDH1KD tx: -3.7%; DT40 TDP1 CPT: 3.2%; HT1080-NT tox: -2.1%; DT40 TDP1 no CPT: -10.1%

Results for CC[n+]1c(C)cc(C)n1-c1ccccc1 ?
IL-1B inflam inh: 40.7; HT1080 IDH1KD tx: 0.7%; DT40 TDP1 CPT: inconclusive; HT1080-NT tox: 6.3%; DT40 TDP1 no CPT: inconclusive

How did CC1(C(=O)Nc2cccc(NS(C)(=O)=O)c2)CCN1Cc1ccccc1OC(F)F (stereo unspecified) do in these assays?
IL-1B inflam inh: -22.1; HT1080 IDH1KD tx: inconclusive; DT40 TDP1 CPT: 23.1µM*; HT1080-NT tox: -18.5%; DT40 TDP1 no CPT: 16.4µM*

Results for COc1ccc(NS(=O)(=O)c2cc(NC(=O)Cn3cnc4c3c(=O)n(C)c(=O)n4C)ccc2C)cc1 ?
IL-1B inflam inh: 5.6; HT1080 IDH1KD tx: -22.0%; DT40 TDP1 CPT: inconclusive; HT1080-NT tox: -15.5%; DT40 TDP1 no CPT: inconclusive

What do the screens show for `Cc1nc(N)sc1-c1csc(Nc2cc(N(C)C)ccc2Cl)n1`?
IL-1B inflam inh: 0.0; HT1080 IDH1KD tx: 1.1%; DT40 TDP1 CPT: 7.31µM*; HT1080-NT tox: 2.5%; DT40 TDP1 no CPT: 13µM*

How did CC(=O)N1CCC2(CC1)CN(c1cccc(-c3ccccc3)c1)C2 do in these assays?
DT40 TDP1 CPT: -26.1%; DT40 TDP1 no CPT: inconclusive

What do the screens show for `Cc1nc2ccccc2n1CC(=O)NC(C)C1CC2CCC1C2` (stereo unspecified)?
IL-1B inflam inh: -0.4; HT1080 IDH1KD tx: -29.1%; DT40 TDP1 CPT: 1.46µM*; HT1080-NT tox: -1.6%; DT40 TDP1 no CPT: 0.92µM*

Results for O=C(CSc1nnc(-c2cccc(S(=O)(=O)N3CCCCC3)c2)o1)NCCC1=CCCCC1 ?
IL-1B inflam inh: 11.3; HT1080 IDH1KD tx: -7.8%; DT40 TDP1 CPT: inconclusive; HT1080-NT tox: -3.8%; DT40 TDP1 no CPT: inconclusive

What do the screens show for `C=CCN(CC=C)c1nc2ccccc2nc1C(C#N)C(=O)OCCOC` (stereo unspecified)?
IL-1B inflam inh: inconclusive; HT1080 IDH1KD tx: -9.7%[9.24 µM]; DT40 TDP1 CPT: 20.6µM*; HT1080-NT tox: -3.8%; DT40 TDP1 no CPT: inconclusive

How did CCN(CC)c1ccc(S(=O)(=O)N2CCOCC2)cc1NC(=O)COC(=O)/C=C/c1ccccc1 do in these assays?
IL-1B inflam inh: 1.6; HT1080 IDH1KD tx: 0.0%; DT40 TDP1 CPT: 18.4µM*; HT1080-NT tox: 7.7%; DT40 TDP1 no CPT: inconclusive

What do the screens show for `Cc1cc(C)c2sc(N(CCCN(C)C)C(=O)c3ccc(Br)s3)nc2c1`?
HT1080 IDH1KD tx: inconclusive; DT40 TDP1 CPT: inconclusive; HT1080-NT tox: 23.1µM*; DT40 TDP1 no CPT: 14.6µM*

What do the screens show for `O=Cc1ccccc1Oc1ccccc1`?
IL-1B inflam inh: 9.9; HT1080 IDH1KD tx: -0.4%; DT40 TDP1 CPT: inconclusive; HT1080-NT tox: -0.1%; DT40 TDP1 no CPT: 11.6µM*

Results for Cc1ccc(C)c(N2CCN(C(=O)c3ccc(CS(=O)Cc4ccc(Cl)cc4)o3)CC2)c1 (stereo unspecified) ?
IL-1B inflam inh: -7.8; HT1080 IDH1KD tx: -14.4%; DT40 TDP1 CPT: inconclusive; HT1080-NT tox: -24.2%; DT40 TDP1 no CPT: inconclusive

Results for CCc1ccc(CSc2nc(-c3ccccc3F)nc3c2Cc2c(CO)cnc(C)c2O3)cc1 ?
DT40 TDP1 CPT: inconclusive; DT40 TDP1 no CPT: -21.7%
